Unmarked numbers belong to inactive results. Rule as the data show it: active = inhibition above about 30%; inactive = the rest.

The nature of this experiment: growth suppression of yeast trafficking mutant, preliminary HTS, modulators of trafficking downstream of Golgi apparatus project, 1536-format plate, OD 615 nm (AID 637). Particulars: yeast transport mutant growth, absorbance 615 nm, 18 h; active compounds read high.
One may read the inhibition as the drop in the measured response relative to a control, in per cent. On to `CC(C)OC(=O)CSc1nnc(-c2ccc(O)cc2)n1Cc1ccccc1`, for which the inhibition is -2.22%.

For the compound `Cn1c(=O)c(=O)n(C)c2cc(S(=O)(=O)N3CCCCC3)ccc21`, the inhibition is 0.16%.

In the case of `Cc1nc2ccc(NC(=O)NCc3ccco3)cc2s1`, the inhibition was 9.37%.

As to `Cc1cc(C)n(S(=O)(=O)c2cc(C(=O)O)c(Cl)cc2Cl)n1`, the inhibition is 4.29%.

With `COc1ccccc1CC(=O)NCc1ccc2c(c1)OCO2`, the inhibition is 6.19%.

With `CCOC(=O)C1=C(C)N(C)C(C)=C(C(=O)OCC)C1c1cccnc1`, the inhibition was -1.75%.

With `C#CCN1C(=O)C(O)(CC(=O)c2cc(OC)ccc2OC)c2ccccc21` (centres undefined), the inhibition is 1.9%.

Regarding `Cc1nc(SCC(=O)NCc2ccco2)c2c(C)c(C)sc2n1`, the inhibition was -0.79%.

With `CCOc1ccc(N2CC(C(=O)Nc3ccc(F)cc3F)CC2=O)cc1` (centres undefined), the inhibition is -5.08%.

For the origin of these results see PubChem BioAssay.
